Assay outcomes deposited in PubChem by National Center for Advancing Translational Sciences (NCATS).
Shown are actives, neighbours in structure and some others; about 0.43% of the full set was active somewhere.
GLA inh pH 4.5: inhibitors of human alpha-galactosidase A at pH 4.5. purified enzyme, 4-MU-alpha-Gal fluorescence, pH 4.5. activity change, negative = inhibition, % at 105 µM. 230,000 tested, under 10 active. AID 1467;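 also: 0% = full activity with enzyme and -100% = basal without enzyme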
Target sequence (P06280 whole entry, looked up): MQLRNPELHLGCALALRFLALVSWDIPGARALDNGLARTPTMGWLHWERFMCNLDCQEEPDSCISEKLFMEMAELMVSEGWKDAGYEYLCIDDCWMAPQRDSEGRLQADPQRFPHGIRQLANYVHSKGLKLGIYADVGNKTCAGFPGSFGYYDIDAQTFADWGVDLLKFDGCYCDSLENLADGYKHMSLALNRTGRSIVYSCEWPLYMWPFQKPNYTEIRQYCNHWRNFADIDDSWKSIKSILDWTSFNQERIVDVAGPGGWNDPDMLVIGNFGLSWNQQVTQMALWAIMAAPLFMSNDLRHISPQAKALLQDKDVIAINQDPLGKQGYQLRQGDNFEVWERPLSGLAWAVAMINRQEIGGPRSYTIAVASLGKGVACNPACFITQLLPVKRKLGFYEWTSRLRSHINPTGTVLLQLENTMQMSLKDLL
N370S GC mod: inhibitors or activators of N370S glucocerebrosidase for Gaucher disease | N370S GC spleen homogenate, 4MU-glucoside fluorescence | Potency, µM (titrated, usually from 59.4 µM), without a hit: top-dose activity change, negative = inhibition, most hits filed as inhibitors | 330,000 compounds, 0.092% hits;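 also: potency is read from the fitted curve at half-maximal effect; 0% = full enzyme activity and -100% = no enzyme basal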
GAA spleen mod: lysosomal alpha-glucosidase (human) modulation | P10253 | 240,000 compounds, 0.006% hits | AID 2112 | human spleen homogenate, 4-MU-alpha-glucoside fluorescence | Potency, µM (top dose mostly 79.9 µM), inactives show top-dose activity change, negative = inhibition, most hits filed as inhibitors;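 also: potency is read from the fitted curve at half-maximal effect; 0% = enzyme with vehicle and -100% = no enzyme basal signal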
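Human spleen homogenate (1 ug) with 4-methylumbelliferyl-alpha-D-glucopyranoside (1 mM final) in 50 mM citrate/phosphate pH 5.0, 0.01% Tween-20; 40 min at 37 C. Stopped at pH 10; 4-MU fluorescence Ex 365/Em 440 nm; AC50 by Hill fit.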
aGal spleen mod: inhibitors or activators of human alpha-galactosidase in spleen homogenate; P06280; human spleen homogenate, 4MU-alpha-Gal fluorescence, 40 min; Potency, µM (highest dose often 80 µM), without a hit: top-dose activity change, negative = inhibition, actives largely listed as inhibitors; 240,000 compounds, 0.008% hits; AID 2107;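 also: potency is read from the fitted curve at half-maximal effect; 0% = enzyme with vehicle and -100% = no enzyme basal signal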
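Inhibition or activation of alpha-galactosidase in human spleen homogenate is scored by 4-MU fluorescence after 40 min at 37C, pH 5.0, with 1 mM substrate. AC50s come from concentration-response fitted to the Hill equation.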
GAA glycogen: inhibitors or activators of human alpha-glucosidase glycogen cleavage. P10253. recombinant GAA, glycogen substrate, Amplex Red glucose oxidase fluorescence. Potency, µM (doses to about 76.4 µM), inactives show top-dose activity change, negative = inhibition, usual class: inhibitors. 300,000 compounds, 0.38% hits;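 also: potency is read from the fitted curve at half-maximal effect; 0% = full enzyme reaction and -100% = no-enzyme basal signal; the screen sought inhibitors and activators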
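Recombinant human alpha-glucosidase (4 nM final) hydrolysed bovine liver glycogen (30 ug) for 40 min at 37 C in pH 5.0 citrate/phosphate with 0.01% Tween-20. Released glucose detected by glucose oxidase/Amplex Red, Ex 573/Em 610 nm. Compounds up to 77 uM; AC50 from Hill fits.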
GAA inh: inhibitors of human lysosomal alpha-glucosidase; purified human GAA, 4-MU-alpha-glucoside fluorescence; Potency, µM (doses to about 76.9 µM), inactives show at the top dose activity change, negative = inhibition, hits mostly inhibitors; 200,000 compounds, 0.005% hits;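 also: potency is read from the fitted curve at half-maximal effect; plate controls were uninhibited enzyme wells for no effect and no-enzyme background for full effect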
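Enzyme (4 nM final) mixed with compound (up to 77 uM), then 4-MU-alpha-D-pyranoside (400 uM final) added; 20 min at room temperature, pH 5.0. Reaction stopped at pH 10, fluorescence read, AC50 derived by Hill fit.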
An asterisk follows results filed as active; ? = inconclusive; . = not tested or not shown; [ ] = another dose, or the depositor's remark. Calls follow the shape of the dose curve; as a rule, active = well fitted curve in the direction sought with a large enough effect; inconclusive = small, poorly fitted or top-dose-only effect, or another doubt; inactive = no such curve, though single readings can be large; an effect the other way counts as inactive or inconclusive.

SMILES	GLA inh pH 4.5	N370S GC mod	GAA spleen mod	aGal spleen mod	GAA glycogen	GAA inh
COc1ccc2nc(C)cc(SCC(=O)N/N=C/c3ccc(O)c(O)c3)c2c1	-7.3	-24.8%	0.4%	5.5%	7.03µM*	-12.0%
CCOC(=O)c1c(-c2ccccc2)oc2ccc(NS(=O)(=O)c3ccc(C(C)C)cc3)cc12	.	.	.	.	-16.8%[76.3 µM]	.
O=C1c2cccc3cccc(c23)C(=O)N1CC1CCN(CC(O)COc2ccc3ccccc3c2)CC1 (stereo not given)	5.0	-2.1%	-15.5%	-8.0%	25.1µM*	-0.8%
CCc1ccc2nc3n[nH]c(N)c3cc2c1	7.0	-0.5%	-3.1%	-8.3%	17.8µM*	1.5%
CC(=O)OCC(CO)OC(C)=O (stereo not given) (tested in a mixture with another compound)	.	-4.2%	1.1%	8.9%	.	.
COc1ccc(N(CC(=O)NCc2ccc(C)cc2)S(=O)(=O)c2c(C)[nH]c(=O)[nH]c2=O)cc1	.	8.91µM*	.	.	-3.3%[76.3 µM]	.
Cc1ccc2[nH]c(=O)c(-c3nc4cc(C)ccn4c3NCc3ccco3)cc2c1	-10.8	-10.7%	6.2%	-2.2%	9.92µM*	?
O=C(/C=C/c1ccc2c(c1)OCO2)c1cccs1	-10.5	25.2%	?	14.4%	.	.
CCNc1ccc(S(=O)(=O)N(C)C)cc1NCC(=O)Nc1ccccc1F	-8.1	10µM*	-1.2%	-6.0%	?	?
O=[N+]([O-])c1cc(Cl)ccc1N1CCN(c2ccccc2O)CC1	5.3	-9.9%	-5.5%	-4.8%	8.84µM*	-1.5%
CCc1ccc(OCC(=O)Nc2ccc3[nH]ncc3c2)cc1	.	3.8%	.	.	.	.
COc1cc(/C=N/NC(=S)NCCN2CCOCC2)ccc1O	1.6	?	-0.4%	12.2%	25.1µM*	9.2%
CC1=Nc2cccc3cccc(c23)N1	-1.0	-3.6%	2.8%	-3.1%	14µM*	-4.6%
O=C(O)C1OC(Oc2cc3oc(-c4ccccc4)cc(=O)c3c(O)c2O)C(O)C(O)C1O (stereo not given)	2.4	22.1%	-4.4%	-2.3%	6.31µM*	2.4%[15.4 µM]
COc1ccc(N2CCN(CC(=O)NC(=O)NCc3ccco3)CC2)cc1	-11.4	5.2%	-2.6%	-6.1%	-2.2%	2.4%
COc1ccccc1NS(=O)(=O)c1cccc(C(=O)N/N=C2\CC(=O)CC(C)(C)C2)c1	-12.5	-26.9%	-5.0%	-1.1%	4.3%	-11.3%
CCN(/C(N)=N/c1nc(C)cc(C)n1)c1ccccc1	.	-23.5%	.	.	-9.3%[76.3 µM]	.
O=C(O)c1ccc(O)c(O)c1	2.0	10.5%	-10.0%	-15.1%	5.01µM*	-13.5%
OC(COC(c1ccccc1)c1ccccc1)CN1CCc2ccccc2C1 (stereo not given)	-3.4	-22.8%	-1.0%	-3.1%	-6.5%	-8.7%
CCCCCCNC(=O)Nc1ccc(S(=O)(=O)Nc2ccc(CCNC[C@H](O)COc3ccc(O)cc3)cc2)cc1	-13.5	7.94µM*	-12.9%	-0.3%	.	.
Cc1cc(Nc2nc3c(c(=O)n(C)c(=O)n3C)n2C)n(-c2ccc(Cl)cc2)n1	-5.9	-39.8%	2.4%	-1.6%	24.9µM*	-18.8%
O=C(OCCN=C1NS(=O)(=O)c2ccccc21)C1CC(=O)N(c2ccc3ccccc3c2)C1 (stereo not given)	-2.7	3.55µM*	-5.0%	2.8%	-1.9%	?
O=C(NC1=NCCS1)C1Cc2ccccc2CN1C(=O)c1ccccc1 (stereo not given)	-4.1	4.6%	-0.9%	11.0%	3.98µM*	-9.6%
O=C(CN1CCN(c2ccc(O)cc2)CC1)NC(=O)NCc1ccco1	7.3	-3.8%	8.1%	4.0%	3.16µM*	5.0%
COc1ccc2c(c1)c(C(=O)N/N=C/c1ccc(Br)cc1)c(C)n2C	3.0	8.4%	2.3%	-1.0%	-4.8%	.
Fc1ccccc1NC(=S)NNc1ncc(C(F)(F)F)cc1Cl	2.4	-2.3%	-1.5%	1.3%	28.2µM*	-10.5%
Cc1cc(NC(=O)CN2CCN(S(=O)(=O)c3ccc(Cl)cc3)CC2)no1	2.3	-3.4%	-4.1%	0.9%	0.6%	-6.4%
